The record followed here is PubChem BioAssay (EPA / NIEHS).

A word on the AC50: it is the concentration at which the activity in the assay is half-maximal.

The target in assay [1] is human Dopamine Receptor D2 (DRD2), DRD2 (gene 1813) (UniProt P14416). Kind of assay: NVS_GPCR_hDRD2s: NovaScreen (NVS) G Protein-Coupled Receptor Assay for human Dopamine Receptor D2 (DRD2) (AID 2283266). Put shortly:
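Test compound (25 uM, duplicate in the primary screen; concentration series at follow-up) competed with radioligand for human DRD2 in CHO-derived membrane protein. Filter-based scintillation counting was done 1.5 hours after dosing, with loss of signal analysed against DMSO.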

Assay [2] addresses human Endothelin Receptor Type B (ETB), EDNRB (gene 1910) (UniProt P24530). Kind of assay: NVS_GPCR_hETB: NovaScreen (NVS) G Protein-Coupled Receptor Assay for human Endothelin Receptor Type B (ETB) (AID 2283267). Put shortly: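 Filter-based scintillation readout of radioligand displacement, 4 h, using membranes from human astrocytoma cells. Actives from a 25 uM duplicate screen were retested in concentration-response (top 50 uM) relative to DMSO baseline.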

For assay [3], the target named is human Neurokinin, NK2 Receptor, TACR2 (gene 6865) (UniProt P21452). Briefly: NVS_GPCR_hNK2: NovaScreen (NVS) G Protein-Coupled Receptor Assay for human Neurokinin, NK2 Receptor (AID 2283278).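 Also: actives reduce bound radioligand signal relative to DMSO baseline.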 The method in brief:
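Cell-free radioligand binding using receptor protein extracted from CHO cells; readings taken 4 hours after chemical dosing by filter-based scintillation counting. Primary screen ran single concentration (25 uM) in duplicate; actives followed up in concentration series, loss-of-signal versus DMSO baseline.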

The target in assay [4] is human Endothelin Receptor Type A (ETA), EDNRA (gene 1909) (UniProt P25101). Kind of assay: NVS_GPCR_hETA: NovaScreen (NVS) G Protein-Coupled Receptor Assay for human Endothelin Receptor Type A (ETA) (AID 2283265). The method in brief: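 Binding of radioligand to membrane protein extracted from SH-SY5Y cells was read by filtration and scintillation after 3 h. Compounds were screened at 25 uM in duplicate, with hits followed up in singleton concentration series to 50 uM.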
Chain of human Endothelin Receptor Type A (ETA), EDNRA (gene 1909) (P25101 whole entry, looked up): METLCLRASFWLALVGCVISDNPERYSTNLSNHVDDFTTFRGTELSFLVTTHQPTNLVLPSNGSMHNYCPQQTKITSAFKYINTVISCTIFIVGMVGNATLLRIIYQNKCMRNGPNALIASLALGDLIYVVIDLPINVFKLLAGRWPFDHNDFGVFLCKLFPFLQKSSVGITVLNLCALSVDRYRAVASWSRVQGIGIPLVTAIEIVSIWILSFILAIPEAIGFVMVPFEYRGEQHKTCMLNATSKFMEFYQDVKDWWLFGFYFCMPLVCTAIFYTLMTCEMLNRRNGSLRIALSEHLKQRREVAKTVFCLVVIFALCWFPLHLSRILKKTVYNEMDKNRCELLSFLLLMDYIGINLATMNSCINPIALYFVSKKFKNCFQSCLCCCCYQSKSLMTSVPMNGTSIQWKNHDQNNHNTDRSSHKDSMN

For assay [5], the target named is D(1A) dopamine receptor (Homo sapiens) (UniProt P21728). Kind of assay: NVS_GPCR_hDRD1: NovaScreen (NVS) G Protein-Coupled Receptor Assay for human Dopamine Receptor D1 (DRD1) (AID 2283269). The method in brief: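 Cell-free competition with radioligand, filter-trapped and scintillation-counted 1 h post-dose, using HEK293-derived human D1 preparation. Duplicate single-point testing at 25 uM first, then concentration series for actives; DMSO served as baseline, loss-of-signal scored.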
Chain of D(1A) dopamine receptor (Homo sapiens) (P21728 whole entry, looked up): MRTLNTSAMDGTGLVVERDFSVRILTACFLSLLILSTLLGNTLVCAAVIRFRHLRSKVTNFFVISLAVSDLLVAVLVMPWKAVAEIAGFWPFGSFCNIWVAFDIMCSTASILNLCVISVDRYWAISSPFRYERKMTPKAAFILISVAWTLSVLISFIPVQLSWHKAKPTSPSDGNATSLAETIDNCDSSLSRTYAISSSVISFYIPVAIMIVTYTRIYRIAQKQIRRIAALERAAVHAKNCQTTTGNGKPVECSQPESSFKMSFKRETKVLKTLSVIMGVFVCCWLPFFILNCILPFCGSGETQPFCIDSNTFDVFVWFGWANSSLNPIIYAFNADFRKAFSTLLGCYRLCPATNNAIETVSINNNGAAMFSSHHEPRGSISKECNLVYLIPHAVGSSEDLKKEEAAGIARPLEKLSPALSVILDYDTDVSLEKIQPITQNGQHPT

Assay [6] deals with human Neuropeptide Receptor Y1 (NPY1), NPY1R (gene 4886) (UniProt P25929). Kind of assay: NVS_GPCR_hNPY1: NovaScreen (NVS) G Protein-Coupled Receptor Assay for human Neuropeptide Receptor Y1 (NPY1) (AID 2283276). Put shortly: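 Displacement of specific radioligand from NPY1 receptor of SK-N-MC origin, read by filtration and scintillation after 1 h. Compounds first tested at 25 uM in duplicate, then actives in concentration series; signal loss relative to DMSO.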
Chain of human Neuropeptide Receptor Y1 (NPY1), NPY1R (gene 4886) (P25929 whole entry, looked up): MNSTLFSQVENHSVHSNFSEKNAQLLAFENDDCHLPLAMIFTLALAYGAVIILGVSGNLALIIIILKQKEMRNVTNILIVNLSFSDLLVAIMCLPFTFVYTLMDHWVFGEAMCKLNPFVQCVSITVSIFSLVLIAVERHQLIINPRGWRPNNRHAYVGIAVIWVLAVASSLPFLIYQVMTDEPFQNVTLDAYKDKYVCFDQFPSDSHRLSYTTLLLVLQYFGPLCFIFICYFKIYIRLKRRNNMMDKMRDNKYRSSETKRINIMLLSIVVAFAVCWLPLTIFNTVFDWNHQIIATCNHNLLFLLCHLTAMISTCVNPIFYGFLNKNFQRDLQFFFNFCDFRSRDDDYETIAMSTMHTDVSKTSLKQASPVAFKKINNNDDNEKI

The target of assay [7] is human Opioid Receptor Delta 1 (Opiate D1), OPRD1 (gene 4985) (UniProt P41143). Briefly: NVS_GPCR_hOpiate_D1: NovaScreen (NVS) G Protein-Coupled Receptor Assay for human Opioid Receptor Delta 1 (Opiate D1) (AID 2283280). The method in brief:
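Membrane preparations from CHO cells bearing the human receptor were incubated 1 h with test chemical, and bound radioligand was counted after filtration. Actives from 25 uM duplicate screening were retested in concentration-response.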

Assay [8] deals with human Orphanin, Opioid Related Nociceptin Receptor 1 (ORL1), OPRL1 (gene 4987) (UniProt P41146). Briefly: NVS_GPCR_hORL1: NovaScreen (NVS) G Protein-Coupled Receptor Assay for human Orphanin, Opioid Related Nociceptin Receptor 1 (ORL1) (AID 2283283). The method in brief: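 Cell-free binding using HEK293-derived receptor protein: radioligand displacement measured by filter scintillation 1 hour after dosing. Primary testing at 25 uM in duplicate, followed by singleton concentration series up to 50 uM; DMSO served as negative control.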
Chain of human Orphanin, Opioid Related Nociceptin Receptor 1 (ORL1), OPRL1 (gene 4987) (P41146 whole entry, looked up): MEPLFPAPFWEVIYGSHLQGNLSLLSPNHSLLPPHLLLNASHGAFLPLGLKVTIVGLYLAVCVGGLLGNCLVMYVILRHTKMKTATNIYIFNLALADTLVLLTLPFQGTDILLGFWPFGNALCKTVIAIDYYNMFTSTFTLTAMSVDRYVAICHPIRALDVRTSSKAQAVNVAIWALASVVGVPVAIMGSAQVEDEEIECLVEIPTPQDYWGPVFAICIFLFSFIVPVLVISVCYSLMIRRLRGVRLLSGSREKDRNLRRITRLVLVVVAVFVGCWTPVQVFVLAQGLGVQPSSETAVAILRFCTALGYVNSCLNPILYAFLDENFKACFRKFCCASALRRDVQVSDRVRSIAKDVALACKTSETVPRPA

In assay [9] the target is Muscarinic acetylcholine receptor M1 (Homo sapiens) (UniProt P11229). Kind of assay: NVS_GPCR_hM1: NovaScreen (NVS) G Protein-Coupled Receptor Assay for human Muscarinic, M1 Receptor (AID 2283270). The method in brief:
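Actives from a duplicate 25 uM single-point screen were retested in concentration series. Binding measured as displacement of a radioligand from CHO-derived receptor preparation, 1 h incubation, filtration and scintillation counting, analysed as signal loss against DMSO.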

Assay [10] deals with human Muscarinic, M4 Receptor, CHRM4 (gene 1132) (UniProt P08173). Kind of assay: NVS_GPCR_hM4: NovaScreen (NVS) G Protein-Coupled Receptor Assay for human Muscarinic, M4 Receptor (AID 2283274). The method in brief:
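Filter-based scintillation counting of radioligand bound to CHO-expressed human M4 preparations after 1 h; loss of signal fitted versus DMSO. Initial duplicate testing at 25 uM, concentration-response follow-up for actives.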

The target of assay [11] is human Leukotriene B4 Receptor 1 (LTB4-BLT1), LTB4R (gene 1241) (UniProt Q15722). Briefly: NVS_GPCR_hLTB4_BLT1: NovaScreen (NVS) G Protein-Coupled Receptor Assay for human Leukotriene B4 Receptor 1 (LTB4-BLT1) (AID 2283271). The method in brief: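 Cell-free human neutrophil receptor preparation, 1 h exposure, radioligand binding read by filter scintillation counting. Single 25 uM duplicate screen, then concentration series topping at 50 uM; binding loss scored against DMSO baseline.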

Assay [12] has as its target human Purinergic Receptor P2Y, P2RY1 (gene 5028) (UniProt P47900). Kind of assay: NVS_GPCR_hPY2: NovaScreen (NVS) G Protein-Coupled Receptor Assay for human Purinergic Receptor P2Y (AID 2283281). Put shortly:
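Filtration scintillation readout of radioligand displacement on U937 extract, measured 1 h post-dosing. Single 25 uM duplicate screen, then singleton concentration series to 50 uM for chemicals passing threshold; DMSO as baseline.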

Assay [13] concerns the target human Thromboxane A2 Receptor (TXA2), TBXA2R (gene 6915) (UniProt P21731). Briefly: NVS_GPCR_hTXA2: NovaScreen (NVS) G Protein-Coupled Receptor Assay for human Thromboxane A2 Receptor (TXA2) (AID 2283282).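 Also: actives reduce bound radioligand signal relative to DMSO baseline.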 Put shortly: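 Screening ran at 25 uM in duplicate, with concentration series for confirmed actives. Each test measures radioligand binding to human platelet protein after 1 h, cell-free, using filter-based scintillation detection of signal loss relative to DMSO.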

Assay [14] deals with human Dopamine Receptor D4.4 (DRD4.4), DRD4 (gene 1815) (UniProt P21917). Kind of assay: NVS_GPCR_hDRD4.4: NovaScreen (NVS) G Protein-Coupled Receptor Assay for human Dopamine Receptor D4.4 (DRD4.4) (AID 2283264). Put shortly: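 Filter-binding assay with a tritiated or iodinated ligand, cell-free receptor prepared from CHO, 1 hour. Loss of bound radioactivity versus DMSO; single 25 uM duplicate screen, then concentration-response for actives.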

Assay [15] addresses human Histamine 1 Receptor (H1), HRH1 (gene 3269) (UniProt P35367). Kind of assay: NVS_GPCR_hH1: NovaScreen (NVS) G Protein-Coupled Receptor Assay for human Histamine 1 Receptor (H1) (AID 2283268). Put shortly: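 Filter-based scintillation detection of radioligand binding to human H1, 1 h incubation; chemicals screened in duplicate at 25 uM, then concentration-response; signal loss relative to DMSO taken as activity.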

The target in assay [16] is Muscarinic acetylcholine receptor M3 (Homo sapiens) (UniProt P20309). Kind of assay: NVS_GPCR_hM3: NovaScreen (NVS) G Protein-Coupled Receptor Assay for human Muscarinic, M3 Receptor (AID 2283272). Put shortly:
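Radioligand displacement binding on human M3 receptor in CHO-derived membranes, 1 h incubation, filter-based scintillation counting. Primary screen in duplicate at 25 uM; actives followed up in concentration series; loss of signal versus DMSO.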

The target of assay [17] is Muscarinic acetylcholine receptor M5 (Homo sapiens) (UniProt P08912). Kind of assay: NVS_GPCR_hM5: NovaScreen (NVS) G Protein-Coupled Receptor Assay for human Muscarinic, M5 Receptor (AID 2283275). The method in brief: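 Chemicals passing a primary duplicate screen at 25 uM were run as singleton concentration series, maximum 50 uM. Displacement of a specific radioligand from CHO-extracted receptor was read by filter scintillation after 1 h, relative to DMSO.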

Assay [18] has as its target Neuropeptide Y receptor type 2 (Homo sapiens) (UniProt P49146). Kind of assay: NVS_GPCR_hNPY2: NovaScreen (NVS) G Protein-Coupled Receptor Assay for human Neuropeptide Receptor Y2 (NPY2) (AID 2283277). Put shortly:
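Chemicals were first tested in duplicate at 25 uM, then actives in singleton concentration series to 50 uM. Tracer binding to SK-N-MC-derived protein measured cell-free after 1 h via filter scintillation; signal loss relative to DMSO.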

Results filed as inconclusive are left out. Active and inactive are the calls of the source. The calls were made as follows: active = hit-call score of the fitted dose curve at least 0.9, where 1 is the maximum; inconclusive = response in the unintended direction; inactive = score below 0.9.

Chain of human Endothelin Receptor Type B (ETB), EDNRB (gene 1910) (P24530 whole entry, looked up): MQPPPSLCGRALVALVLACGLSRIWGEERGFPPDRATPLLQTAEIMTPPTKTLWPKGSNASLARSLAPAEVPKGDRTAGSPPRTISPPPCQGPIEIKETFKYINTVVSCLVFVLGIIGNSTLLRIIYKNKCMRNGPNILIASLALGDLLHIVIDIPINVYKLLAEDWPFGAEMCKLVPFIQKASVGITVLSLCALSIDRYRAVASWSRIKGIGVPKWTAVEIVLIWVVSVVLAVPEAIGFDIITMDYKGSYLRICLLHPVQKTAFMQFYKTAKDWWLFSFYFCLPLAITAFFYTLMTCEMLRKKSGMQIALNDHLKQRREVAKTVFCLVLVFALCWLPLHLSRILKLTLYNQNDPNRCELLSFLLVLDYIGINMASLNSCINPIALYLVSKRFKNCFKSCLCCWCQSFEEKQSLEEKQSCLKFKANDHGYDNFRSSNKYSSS
Chain of human Dopamine Receptor D2 (DRD2), DRD2 (gene 1813) (P14416 whole entry, looked up): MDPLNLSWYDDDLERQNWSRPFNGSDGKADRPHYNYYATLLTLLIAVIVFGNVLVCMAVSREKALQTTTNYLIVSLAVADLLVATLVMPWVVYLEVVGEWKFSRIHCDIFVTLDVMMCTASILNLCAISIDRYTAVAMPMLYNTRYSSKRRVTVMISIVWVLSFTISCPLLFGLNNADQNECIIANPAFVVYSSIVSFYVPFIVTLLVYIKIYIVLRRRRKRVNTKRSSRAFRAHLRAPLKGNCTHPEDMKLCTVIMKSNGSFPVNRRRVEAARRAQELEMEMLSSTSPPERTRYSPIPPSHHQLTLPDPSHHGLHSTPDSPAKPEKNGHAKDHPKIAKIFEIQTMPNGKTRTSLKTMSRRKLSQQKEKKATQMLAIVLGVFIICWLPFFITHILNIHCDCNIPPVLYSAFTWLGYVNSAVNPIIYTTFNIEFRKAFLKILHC
Chain of human Opioid Receptor Delta 1 (Opiate D1), OPRD1 (gene 4985) (P41143 whole entry, looked up): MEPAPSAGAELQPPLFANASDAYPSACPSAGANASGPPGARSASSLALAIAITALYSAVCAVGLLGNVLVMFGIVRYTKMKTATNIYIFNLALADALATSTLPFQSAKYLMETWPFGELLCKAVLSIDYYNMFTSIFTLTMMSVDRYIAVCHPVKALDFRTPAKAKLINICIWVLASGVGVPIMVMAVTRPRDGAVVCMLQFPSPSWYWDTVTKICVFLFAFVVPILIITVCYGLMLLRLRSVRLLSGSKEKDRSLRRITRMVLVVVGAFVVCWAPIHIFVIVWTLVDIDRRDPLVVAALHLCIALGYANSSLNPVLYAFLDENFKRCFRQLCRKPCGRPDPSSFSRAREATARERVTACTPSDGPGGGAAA
Chain of human Muscarinic, M4 Receptor, CHRM4 (gene 1132) (P08173 whole entry, looked up): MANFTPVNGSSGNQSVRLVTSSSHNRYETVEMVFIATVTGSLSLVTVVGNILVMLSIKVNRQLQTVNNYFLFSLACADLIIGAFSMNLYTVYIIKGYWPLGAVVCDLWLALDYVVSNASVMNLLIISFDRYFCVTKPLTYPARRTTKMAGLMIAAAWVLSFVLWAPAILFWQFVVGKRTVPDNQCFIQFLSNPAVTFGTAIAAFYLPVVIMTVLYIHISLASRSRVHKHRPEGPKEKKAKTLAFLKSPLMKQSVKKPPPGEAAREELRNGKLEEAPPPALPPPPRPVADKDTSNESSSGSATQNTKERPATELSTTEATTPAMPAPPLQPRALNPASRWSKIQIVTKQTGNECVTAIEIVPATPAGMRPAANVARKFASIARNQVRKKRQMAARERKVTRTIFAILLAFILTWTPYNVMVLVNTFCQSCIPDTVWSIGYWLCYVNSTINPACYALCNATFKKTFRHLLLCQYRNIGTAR
Chain of human Neurokinin, NK2 Receptor, TACR2 (gene 6865) (P21452 whole entry, looked up): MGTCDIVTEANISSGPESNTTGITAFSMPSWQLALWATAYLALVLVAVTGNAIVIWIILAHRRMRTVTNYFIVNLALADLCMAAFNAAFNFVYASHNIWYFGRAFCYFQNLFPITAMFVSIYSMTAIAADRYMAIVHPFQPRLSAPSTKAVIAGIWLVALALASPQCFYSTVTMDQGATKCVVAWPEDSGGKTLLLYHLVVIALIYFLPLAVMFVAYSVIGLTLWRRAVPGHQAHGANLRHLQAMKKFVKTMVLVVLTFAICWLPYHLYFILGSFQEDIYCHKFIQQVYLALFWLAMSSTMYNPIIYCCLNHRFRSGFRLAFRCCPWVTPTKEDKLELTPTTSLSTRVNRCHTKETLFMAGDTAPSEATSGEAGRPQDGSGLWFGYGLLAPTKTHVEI
Chain of human Thromboxane A2 Receptor (TXA2), TBXA2R (gene 6915) (P21731 whole entry, looked up): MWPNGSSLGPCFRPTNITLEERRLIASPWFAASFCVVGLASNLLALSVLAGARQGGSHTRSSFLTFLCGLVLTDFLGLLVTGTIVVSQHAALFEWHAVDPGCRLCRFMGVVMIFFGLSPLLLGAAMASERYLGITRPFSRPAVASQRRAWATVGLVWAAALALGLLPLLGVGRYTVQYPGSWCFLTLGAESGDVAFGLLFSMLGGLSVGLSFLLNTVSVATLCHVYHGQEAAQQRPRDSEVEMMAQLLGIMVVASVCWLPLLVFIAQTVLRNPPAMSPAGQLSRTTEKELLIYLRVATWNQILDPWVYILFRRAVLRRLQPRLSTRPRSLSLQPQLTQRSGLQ
Chain of Muscarinic acetylcholine receptor M1 (Homo sapiens) (P11229 whole entry, looked up): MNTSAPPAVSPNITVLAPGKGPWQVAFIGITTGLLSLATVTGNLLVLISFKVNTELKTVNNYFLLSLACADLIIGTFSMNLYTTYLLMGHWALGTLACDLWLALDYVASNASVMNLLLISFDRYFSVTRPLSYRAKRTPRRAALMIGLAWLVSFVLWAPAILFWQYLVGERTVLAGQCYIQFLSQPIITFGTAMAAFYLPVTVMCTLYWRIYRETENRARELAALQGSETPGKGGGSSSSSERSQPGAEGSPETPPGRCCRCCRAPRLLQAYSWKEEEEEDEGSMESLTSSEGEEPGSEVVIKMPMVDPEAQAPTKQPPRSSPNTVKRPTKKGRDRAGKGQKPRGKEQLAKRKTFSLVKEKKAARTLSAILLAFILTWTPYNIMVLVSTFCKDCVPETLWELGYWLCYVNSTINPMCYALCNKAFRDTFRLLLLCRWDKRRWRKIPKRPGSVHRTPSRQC
Chain of human Purinergic Receptor P2Y, P2RY1 (gene 5028) (P47900 whole entry, looked up): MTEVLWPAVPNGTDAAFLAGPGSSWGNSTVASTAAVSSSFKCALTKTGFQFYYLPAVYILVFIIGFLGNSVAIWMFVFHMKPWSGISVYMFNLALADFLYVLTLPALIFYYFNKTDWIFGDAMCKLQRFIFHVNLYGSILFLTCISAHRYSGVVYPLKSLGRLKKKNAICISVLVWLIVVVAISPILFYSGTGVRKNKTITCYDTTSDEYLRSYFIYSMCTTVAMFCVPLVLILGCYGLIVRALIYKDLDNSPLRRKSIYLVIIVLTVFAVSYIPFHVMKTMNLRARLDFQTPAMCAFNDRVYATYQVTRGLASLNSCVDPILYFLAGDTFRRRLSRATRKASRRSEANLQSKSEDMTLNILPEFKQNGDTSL

On to `N#CC(Br)Br`, for which the compound was called inactive in [1], in [2] and in [3].

`CCC(C)c1ccc(O)cc1` (stereo not given): the compound was called inactive in [4].

For `Cc1ccc(N)c(N)c1`, in [3], the compound was called inactive.

In the case of `Cc1cccc(N)c1N`, the AC50 in [5] is 12.1 µM (active). The call in assay [6] and in assay [3] was inactive.

Regarding `COP(=S)(OC)SCN1C(=O)c2ccccc2C1=O`, the results for the AC50 in assay [5], in assay [3] and in assay [8] were 16.8 µM (active), 8.63 µM (active) and 44.4 µM (active), respectively. In addition, in assay [7], the compound was classed as inactive.

Take `[O-][Cl+]O`: the call in [1] was inactive.

For the compound `O=C(N[C@H](c1ccccc1)[C@@H]1CN2CCC1CC2)c1c(Cl)ccc(C(F)(F)F)c1Cl`, the values for the AC50 in assay [5], in assay [3] and in [8] were 37.5 µM (active), 23.9 µM (active) and 3.38 µM (active), respectively. The call in [9], in [10] and in assay [7] was inactive.

For the compound `C[C@]12C=CC3=C4CCC(=O)C=C4CC[C@H]3[C@@H]1CC[C@@H]2O`, the compound was called inactive in [2] and in assay [11]. Also, the AC50 in assay [3] is 15.6 µM (active).

In the case of `N#CC(Br)(Br)C(N)=O`, the compound was called inactive in [5] and in [3]. Also, the AC50 in assay [8] was 41.2 µM (active).

Take `O=[N+]([O-])c1ccc(Oc2ccc(Cl)cc2Cl)cc1`: the call in [5] and in assay [3] was inactive.

As to `CCCCCCCCn1sccc1=O`, the AC50 in assay [1] was 26 µM (active); in assay [5], 1.32 µM (active); in assay [6], 6.28 µM (active); in assay [13], 9.13 µM (active); in assay [8], 14.1 µM (active). Also, in [12], the compound was classed as inactive.

For `Nc1ccc(N=Nc2ccccc2)cc1`, the call in assay [7] was inactive.

Consider `O=[N+]([O-])C(Br)(CO)CO`, for which the AC50 in assay [3] was 1.21 µM (active); in assay [8], 5.41 µM (active).

Regarding `OCCCBr`, in assay [2], the result was inactive.

Take `CCN(CC)CCO`: the outcome in [10] was inactive.

Turning to `O=P(OCCCl)(OCCCl)OCCCl`, the compound was classed as inactive in assay [7].

As for `CCC[CH2][Sn]([Cl])([CH2]CCC)[CH2]CCC`, the AC50 was 1.83 µM (active) in [14]; 0.695 µM (active) in assay [4]; 0.525 µM (active) in assay [1]; 15.1 µM (active) in [2]; 1.42 µM (active) in assay [15]; 0.445 µM (active) in assay [5]. In addition, the half-maximal activity concentration (AC50) was 1.86 µM (active) in assay [9]; 1.44 µM (active) in [16]; 17.6 µM (active) in assay [10]; 1.58 µM (active) in [6]; 10.3 µM (active) in [18]; 1.08 µM (active) in assay [3]. Also, the results for the concentration at half-maximal activity (AC50) in [7], in assay [13] and in [8] were 0.593 µM (active), 1.77 µM (active) and 1.21 µM (active), respectively. Besides, the compound was classed as inactive in [17].
